Assays:
Conditions in all cases: concentration: 1 μM,replicates: in singlicate; n = 1
DCAMKL2 = test system: T1, DCAMKL2
T1 construct: gene DCLK2

DCAMKL3 = test system: T2, DCAMKL3
T2 construct: gene DCLK3

DDR1 = test system: DDR1
DDR2 = test system: DDR2
DLK = test system: T3, DLK
T3 construct: gene MAP3K12

DMPK2 = test system: T4, DMPK2
T4 construct: gene CDC42BPG

DMPK = test system: DMPK
DRAK1 = test system: T5, DRAK1
T5 construct: gene STK17A

DRAK2 = test system: T6, DRAK2
T6 construct: gene STK17B

DYRK1A = test system: DYRK1A
DYRK1B = test system: DYRK1B
DYRK2 = test system: DYRK2
EGFR = test system: EGFR
EIF2AK1 = test system: EIF2AK1
EPHA1 = test system: EPHA1
EPHA2 = test system: EPHA2
EPHA3 = test system: EPHA3
EPHA4 = test system: EPHA4
EPHA5 = test system: EPHA5
EPHA6 = test system: EPHA6
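Further: KINOMEscan kinase panel screen.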

Compound | %Inh (DCAMKL2) | %Inh (DCAMKL3) | %Inh (DDR1) | %Inh (DDR2) | %Inh (DLK) | %Inh (DMPK2) | %Inh (DMPK) | %Inh (DRAK1) | %Inh (DRAK2) | %Inh (DYRK1A) | %Inh (DYRK1B) | %Inh (DYRK2) | %Inh (EGFR) | %Inh (EIF2AK1) | %Inh (EPHA1) | %Inh (EPHA2) | %Inh (EPHA3) | %Inh (EPHA4) | %Inh (EPHA5) | %Inh (EPHA6)
CC(C(=O)NC1CCN(c2ccnc(Nc3ccc(F)cc3)n2)C1)c1ccc(Cl)cc1 (centres unmarked) [GSK1379713] | 12% | 9% | 14% | 11% | 19% | 0% | 0% | 6% | 0% | 10% | 12% | 10% | 28% | 0% | 0% | 14% | 0% | 0% | 0% | 0%
CSc1nccc(-c2c(-c3ccc(F)cc3)ncn2CCCN2CCOCC2)n1.Cl [SB-217146] | 0% | 0% | 0% | 33% | 0% | 0% | 0% | 0% | 0% | 0% | 12% | 12% | 0% | 0% | 0% | 0% | 0% | 7% | 0% | 0%
CN(c1ccc2c(c1)nc(NCc1ccc(F)cc1)n2C)c1ccnc(Nc2ccc(CS(C)(=O)=O)cc2)n1.Cl [GW813244] | 0% | 0% | 98.4% | 100% | 0% | 0% | 0% | 15% | 7% | 0% | 4% | 30% | 18% | 0% | 0% | 12% | 5% | 20% | 0% | 23%
C[C@@H]1CNc2c(sc3ccc4nc(-c5ccc(O)cc5)ccc4c23)C(=O)N1 | 0% | 54% | 0% | 16% | 0% | 0% | 0% | 100% | 100% | 98.9% | 98.1% | 24% | 11% | 0% | 0% | 0% | 14% | 0% | 11% | 5%
